Measurements published in PubChem BioAssay AID651610 (Broad Institute, 2012).
Out of some 360,000 compounds screened, about 3,900 (1.1%) were called active.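 Rule for the calls: active = mean replicate inhibition score of at least 50 and every replicate individually at or above 50; inconclusive = only one of the two criteria met; inactive = mean below 50 and not all replicates reaching 50.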 Many of the other results were omitted from the sample, so actives are more common in it than they were.

Experiment: inhibitors of HIV-1 Env-driven cell-cell fusion, primary screen, HeLa-JRFL effector, CEM21 target cells, luciferase (AID 651610);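 note: 0% = plate neutral controls and 100% = maraviroc near 300 nM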
Conditions: hits give high values; at 16.7 µM unless noted

Compound	inhibition
Cc1ccc(Cc2c(-c3ccc(C)cc3)nc3c4ccccc4ccn23)cc1	14.4% [at 12.3 µM] (inactive)
COc1ccc(CCN2C(=O)N(c3ccc(OC)cc3)C(=O)C2CC(=O)Nc2ccc(OC)cc2)cc1 (configuration not stated)	9.15% [at 12.3 µM] (inactive)
O=C(C[C@H]1C[C@@H]2c3cc(NS(=O)(=O)c4ccc(F)cc4)ccc3O[C@@H]2[C@H](CO)O1)NCc1cccc(F)c1	54.4% (inactive)
O=C(Nc1ccc(N2CCN(C(=O)c3ccccc3)CC2)c(Cl)c1)c1ncn[nH]1	5.87% [at 12.3 µM] (inactive)
COc1ccccc1NC(=O)CSc1nnc(Cn2nnc(-c3ccccc3)n2)n1-c1ccccc1	-41.2% [at 12.3 µM] (inactive)
CN1CCn2cnc(C(=O)NCC(=O)OC(C)(C)C)c2C1=O	2.91% [at 12.3 µM] (inactive)
C[C@@H]1CCCCO[C@@H](CN(C)CC2CC2)[C@H](C)CN([C@H](C)CO)C(=O)c2cc(NC(=O)C3CCCCC3)ccc2O1	-2.41% (inactive)
O=S1(=O)c2c(cccc2N2CCCC2)O[C@H](COCc2ccccc2)CN1C1CC1	-8.42% [at 12.3 µM] (inactive)
COc1ccccc1CC1(C)C(=O)Nc2ccc(OC(F)(F)F)cc21 (configuration not stated)	5.2% [at 12.3 µM] (inactive)
COC(=O)[C@@]1(C)[C@H]2C(=O)N(Cc3ccccc3)C(=O)[C@H]2[C@H]2CN=C(SCC3CC3)N21	84% [at 12.3 µM] (active)
C[C@@H]1CN([C@H](C)CO)C(=O)c2cc(NC(=O)c3ccncc3)ccc2O[C@H]1CN(C)Cc1ccc(Oc2ccccc2)cc1	-5.1% (inactive)
COc1ccc([Si](C)(C)[C@H]2[C@H](CCO)O[C@@]3(C(=O)N(Cc4cccc(N5CCOC5=O)c4)c4ccccc43)[C@@H]2C)cc1	61.7% (active)
Cc1cc(C)cc(N2C(=O)CSC2c2cccc([N+](=O)[O-])c2)c1 (configuration not stated)	-6.42% (inactive)
C[C@@H]1CN([C@H](C)CO)C(=O)c2cccc(NS(=O)(=O)c3ccc(Cl)cc3)c2O[C@@H]1CN(C)Cc1ccc(Cl)c(Cl)c1	74.9% (active)
CCN1C(=O)[C@H]2[C@@H](c3ccc(C(F)(F)F)cc3)N[C@]3(CCCN(Cc4ccc(Br)cc4)C3=O)[C@H]2C1=O	-31.5% [at 12.3 µM] (inactive)
C[C@@H]1CN([C@H](C)CO)C(=O)c2ccccc2-c2ccccc2CO[C@H]1CN(C)S(=O)(=O)c1ccsc1	15.4% (inactive)
CN(C(=O)CN1C(=O)/C(=C/c2ccc(Cl)cc2)SC1=S)C1CCS(=O)(=O)C1 (configuration not stated)	55.1% [at 12.3 µM] (active)
CN(C)C(=O)C[C@H]1C=C[C@@H](NC(=O)C2CCC2)[C@@H](CO)O1	24.4% (inactive)
COc1ccc(S(=O)(=O)Nc2ccc3c(c2)C(=O)N([C@@H](C)CO)C[C@H](C)[C@@H](CN(C)C(=O)NC(C)C)OCCCC[C@H](C)O3)cc1	1.4% (inactive)
COC(=O)[C@]12C[C@H](CC(=O)NCc3ccccc3)C(=O)N(CCC3=CCCCC3)C1=C[C@H](C(C)(C)C)O[C@@H]2C	67.5% [at 12.3 µM] (active)
Cc1ccc(S(=O)(=O)N[C@@H]2CC[C@@H](CC(=O)O)O[C@@H]2CO)cc1	7.43% (inactive)

Compound	inhibition
CC1CCCCN1S(=O)(=O)c1ccc(S(=O)(=O)N(CC(=O)Nc2ccccc2)Cc2cccs2)cc1 (configuration not stated)	20% [at 12.3 µM] (inactive)
C[C@H]1CN([C@@H](C)CO)C(=O)Cc2cc(NC(=O)C3CC3)ccc2O[C@@H]1CN(C)C(=O)NC1CCCCC1	2.31% (inactive)
CC1(C(=O)N/N=C/c2cc3c(cc2Br)OCO3)CC1(Br)Br (configuration not stated)	102% [at 12.3 µM] (active)
C[C@@H]1CCCCO[C@@H](CN(C)Cc2ccncc2)[C@H](C)CN([C@@H](C)CO)C(=O)c2cc(NS(=O)(=O)c3ccccc3)ccc2O1	18.8% (inactive)
O=C(CCS(=O)(=O)c1ccccc1)NC1CCCC1	11.3% [at 12.3 µM] (inactive)
CN1CCN(CCCCOc2ccccc2-c2ccccc2)CC1	6.99% [at 12.3 µM] (inactive)
CCOC(=O)[C@]12CCC=C1N(Cc1ccco1)C(=O)[C@H](CC(=O)NCc1cccc(C(F)(F)F)c1)C2	18.4% [at 12.3 µM] (inactive)
COC(=O)[C@]12C[C@H](CC(=O)NCc3ccc(C)o3)C(=O)N(CCC3=CCCCC3)C1=C[C@H](C(C)(C)C)O[C@@H]2C	70.3% [at 12.3 µM] (active)
CC(C)NC(=O)N(C)C[C@H]1Oc2ncc(-c3cccc(C#N)c3)cc2C(=O)N([C@@H](C)CO)C[C@H]1C	8.57% (inactive)
S=C(NCc1ccc(Cl)cc1)NC12CC3CC(CC(C3)C1)C2	103% [at 12.3 µM] (active)
COc1ccc(CN(C)C[C@@H]2OCCCC[C@@H](C)Oc3ccc(NC(=O)Nc4ccc(C(F)(F)F)cc4)cc3C(=O)N([C@H](C)CO)C[C@H]2C)cc1	40.3% (inactive)
O=C1C=C(c2cc(C(F)(F)F)cc(C(F)(F)F)c2)C[C@@H](c2ccc3c(c2)OCO3)C1	14.8% [at 12.3 µM] (inactive)
C[C@H](CO)N1C[C@H](C)[C@@H](CN(C)C(=O)Nc2cccc3ccccc23)OCCCC[C@H](C)Oc2ccc(N(C)C)cc2C1=O	67.4% (active)
CC(C)NC(=O)Nc1ccc2c(c1)CC(=O)N([C@H](C)CO)C[C@@H](C)[C@H](CN(C)S(=O)(=O)c1ccccc1)O2	2.93% (inactive)
O=C(C[C@H]1C[C@H]2c3cc(NS(=O)(=O)c4ccc(F)cc4)ccc3O[C@H]2[C@H](CO)O1)NCc1cc(F)ccc1F	-74.8% [at 12.3 µM] (inactive)
CCC(=O)N(C)C[C@@H]1Oc2ncc(C3=CCCC3)cc2C(=O)N([C@H](C)CO)C[C@@H]1C	0.169% (inactive)
O=C(Nc1nc(-c2ccc3c(c2)OCO3)cs1)c1ccncc1	71% [at 12.3 µM] (active)
O=C(NCC[C@H]1CC[C@@H](NC(=O)C2CC2)[C@H](CO)O1)c1ccc(F)cc1	13.4% (inactive)
O=C(NCC[C@@H]1CC[C@H](NC(=O)C2CC2)[C@H](CO)O1)c1cnccn1	1.75% (inactive)
Cc1noc(C)c1-c1ccc(C(=O)NCc2ccncc2)c2occc12	-7.55% [at 12.3 µM] (inactive)
C[C@H]1CN([C@@H](C)CO)C(=O)c2cc(NC(=O)Nc3ccc4c(c3)OCO4)ccc2O[C@H]1CN(C)S(=O)(=O)c1ccc(F)cc1	68.9% (active)
